Measurements: PubChem BioAssay (NCI)
This is part of a sample that, as a whole, favours compounds with a hit. Of some 79,000 tested, about 15% had one in any assay. Activity calls are given as the source filed them. Rule as the data show it: active = growth inhibition above about 70%; inactive = the rest.

Assay: NCI Yeast Anticancer Drug Screen. Data for the mec2-1 strain (AID 157)
Details: S. cerevisiae mec2-1 strain, at 5.0 µM (retest, dose inferred, filed as 0.5), active compounds read high
Summary of the method: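 Mutant yeast (mec2-1) grown with compound; growth inhibition relative to vehicle control reported.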

SMILES	growth inhibition
c1ccc2nc3ccccc3nc2c1	-3% (inactive)
O=C(NCCCl)Nc1c2ccccc2nc2ccccc12	8% (inactive)
CC1=C2CCC3C(CCC4(C)C(C(C)CCCC(C)C)CCC34)C2(C)CCC1=O (stereo not drawn)	1% (inactive)
Cc1cccc(Cl)c1NC(=O)/C=C/c1ccccc1	44% (inactive)
O=C1/C(=C/c2ccc(Cl)cc2)CSC/C1=C\c1ccc(Cl)cc1	12% (inactive)
CCOC(=O)c1c(N)sc2c1CCCCC2	-51% (inactive)
CC(C)NC(=O)O/N=C1\CCC2[C@@H]3CC=C4C[C@@H](OC(=O)NC(C)C)CC[C@]4(C)C3CC[C@]12C (stereo partly drawn)	91% (active)
COc1ccc2c(c1)c(=O)c1c(NCCN(C)C)ccc3nnn2c31	-18% (inactive)
CCCC(=O)N(C(=O)CCC)C1=C(Cl)C(=O)c2ccccc2C1=O	95% (active)
CN(C)C1C=CCC(c2ccccc2)C1[N+](=O)[O-] (stereo not drawn)	10% (inactive)
CC(=O)NC1C(=O)CC(c2ccccc2)N(C)C1c1ccccc1 (stereo not drawn)	2% (inactive)
CCCCC#CCCOC(=O)C#CCCCC	1% (inactive)
CC1C[C@]2(C)C(=S)Nc3ccccc3[C@@H]2Nc2ccccc21 (stereo partly drawn)	8% (inactive)
O=[N+]([O-])/C=C/c1c[nH]c2c1ccc1ccccc12	53% (inactive)
CCC[CH2][Sn]([S][Sn]([CH2]CCC)([c]1ccccc1)[c]1ccccc1)([c]1ccccc1)[c]1ccccc1	93% (active)
CCN(CC)CCCCNc1ccc(Cl)cc1	1% (inactive)
C[n+]1c(/C=C\c2ccccc2)sc2ccccc21	21% (inactive)
Cc1nnc2nc3c(nn12)c1ccccc1n3C	-49% (inactive)
CS(=O)c1cc(=O)c2ccccc2s1 (stereo not drawn)	-4% (inactive)
COC(=O)C1=C(C)NC(C)=C(C(=O)OC)C1c1ccc(NCc2ccccc2)c([N+](=O)[O-])c1	0% (inactive)

SMILES	growth inhibition
C/C(=N/NC(=S)Nc1ccccc1Cl)c1ccccn1	-30% (inactive)
Nc1ccccc1Sc1ccc(C(F)(F)F)cc1[N+](=O)[O-]	2% (inactive)
COc1ccc2nc(-c3ccc(Cl)cc3)[nH]c2c1	-5% (inactive)
Cc1c(C)c(C)c(C(=O)c2ccccc2C(=O)NCCSC(C)(C)C)c(C)c1C	45% (inactive)
COC(=O)C(=O)C(C(=O)Nc1cccc(C)c1C)C1Sc2ccccc2NC1=O (stereo not drawn)	88% (active)
Cc1nc2c(O)c3c(c(O)c2nc1C)C1C=CC3CC1	16% (inactive)
C[C@]12CCC(=O)C=C1CC[C@@H]1[C@@H]2[C@@H](O)C[C@@]2(C)[C@H]1CC[C@]2(O)C(=O)COC(=O)CCC1CCCC1	29% (inactive)
CC(=O)OCCc1ccc(CCc2ccccc2)cc1	1% (inactive)
COc1cc2c(cc1OC)C(=O)C(C)(c1ccccc1)NC2 (stereo not drawn)	9% (inactive)
CCCCCCC(/C=C/c1c(Cl)cccc1Cl)=N\O	-4% (inactive)
O=C1OC(c2ccc(O)cc2)=C(c2ccccc2)C1c1ccccc1 (stereo not drawn)	-7% (inactive)
c1cc[c]([Ge]([O]c2cccc3cccnc23)([c]2ccccc2)[c]2ccccc2)cc1	7% (inactive)
CCCCCCCCCCCCCCCCCCOP(=O)([O-])OCC[N+](C)(C)C	-2% (inactive)
Cc1noc(NS(=O)(=O)c2ccc(NCc3c4ccccc4nc4cc(Cl)ccc34)cc2)c1C	4% (inactive)
CCC(=NCCCCCCN=C(CC)c1cc(C)cc([N+](=O)[O-])c1O)c1cc(C)cc([N+](=O)[O-])c1O.[Fe]	-10% (inactive)
O=C(O)c1ccc([N+](=O)[O-])cc1.[Ag]	100% (active)
O=C1C(=O)c2ccccc2C(O)=C1C(c1ccccc1)c1ccccc1	39% (inactive)
CC(=O)SC1C(=O)N(C)C(SC(C)=O)C(=O)N1C (stereo not drawn)	-5% (inactive)
COc1ccc2c(c1)CN([C@@H](C)[C@H]1CC[C@H]3[C@@H]4CC[C@H]5C[C@@H](O)CC[C@]5(C)[C@H]4CC[C@]13C)CO2	59% (inactive)

Same assay, conditions: S. cerevisiae mec2-1 strain, at 50.0 µM (retest, dose inferred, filed as 5.0), active compounds read high

SMILES	growth inhibition
c1ccc2nc3ccccc3nc2c1	36% (inactive)
O=C(NCCCl)Nc1c2ccccc2nc2ccccc12	39% (inactive)
CC1=C2CCC3C(CCC4(C)C(C(C)CCCC(C)C)CCC34)C2(C)CCC1=O (stereo not drawn)	-2% (inactive)
Cc1cccc(Cl)c1NC(=O)/C=C/c1ccccc1	44% (inactive)
O=C1/C(=C/c2ccc(Cl)cc2)CSC/C1=C\c1ccc(Cl)cc1	37% (inactive)
CCOC(=O)c1c(N)sc2c1CCCCC2	-25% (inactive)
CC(C)NC(=O)O/N=C1\CCC2[C@@H]3CC=C4C[C@@H](OC(=O)NC(C)C)CC[C@]4(C)C3CC[C@]12C (stereo partly drawn)	67% (inactive)
COc1ccc2c(c1)c(=O)c1c(NCCN(C)C)ccc3nnn2c31	14% (inactive)
CCCC(=O)N(C(=O)CCC)C1=C(Cl)C(=O)c2ccccc2C1=O	95% (active)
CN(C)C1C=CCC(c2ccccc2)C1[N+](=O)[O-] (stereo not drawn)	68% (inactive)
CC(=O)NC1C(=O)CC(c2ccccc2)N(C)C1c1ccccc1 (stereo not drawn)	6% (inactive)
CCCCC#CCCOC(=O)C#CCCCC	4% (inactive)
CC1C[C@]2(C)C(=S)Nc3ccccc3[C@@H]2Nc2ccccc21 (stereo partly drawn)	55% (inactive)
O=[N+]([O-])/C=C/c1c[nH]c2c1ccc1ccccc12	90% (active)
CCC[CH2][Sn]([S][Sn]([CH2]CCC)([c]1ccccc1)[c]1ccccc1)([c]1ccccc1)[c]1ccccc1	95% (active)
CCN(CC)CCCCNc1ccc(Cl)cc1	-2% (inactive)
C[n+]1c(/C=C\c2ccccc2)sc2ccccc21	90% (active)
Cc1nnc2nc3c(nn12)c1ccccc1n3C	-33% (inactive)
CS(=O)c1cc(=O)c2ccccc2s1 (stereo not drawn)	73% (active)
COC(=O)C1=C(C)NC(C)=C(C(=O)OC)C1c1ccc(NCc2ccccc2)c([N+](=O)[O-])c1	53% (inactive)

SMILES	growth inhibition
C/C(=N/NC(=S)Nc1ccccc1Cl)c1ccccn1	11% (inactive)
Nc1ccccc1Sc1ccc(C(F)(F)F)cc1[N+](=O)[O-]	30% (inactive)
COc1ccc2nc(-c3ccc(Cl)cc3)[nH]c2c1	91% (active)
Cc1c(C)c(C)c(C(=O)c2ccccc2C(=O)NCCSC(C)(C)C)c(C)c1C	60% (inactive)
COC(=O)C(=O)C(C(=O)Nc1cccc(C)c1C)C1Sc2ccccc2NC1=O (stereo not drawn)	88% (active)
Cc1nc2c(O)c3c(c(O)c2nc1C)C1C=CC3CC1	89% (active)
C[C@]12CCC(=O)C=C1CC[C@@H]1[C@@H]2[C@@H](O)C[C@@]2(C)[C@H]1CC[C@]2(O)C(=O)COC(=O)CCC1CCCC1	95% (active)
CC(=O)OCCc1ccc(CCc2ccccc2)cc1	4% (inactive)
COc1cc2c(cc1OC)C(=O)C(C)(c1ccccc1)NC2 (stereo not drawn)	42% (inactive)
CCCCCCC(/C=C/c1c(Cl)cccc1Cl)=N\O	46% (inactive)
O=C1OC(c2ccc(O)cc2)=C(c2ccccc2)C1c1ccccc1 (stereo not drawn)	29% (inactive)
c1cc[c]([Ge]([O]c2cccc3cccnc23)([c]2ccccc2)[c]2ccccc2)cc1	7% (inactive)
CCCCCCCCCCCCCCCCCCOP(=O)([O-])OCC[N+](C)(C)C	99% (active)
Cc1noc(NS(=O)(=O)c2ccc(NCc3c4ccccc4nc4cc(Cl)ccc34)cc2)c1C	-7% (inactive)
CCC(=NCCCCCCN=C(CC)c1cc(C)cc([N+](=O)[O-])c1O)c1cc(C)cc([N+](=O)[O-])c1O.[Fe]	79% (active)
O=C(O)c1ccc([N+](=O)[O-])cc1.[Ag]	99% (active)
O=C1C(=O)c2ccccc2C(O)=C1C(c1ccccc1)c1ccccc1	85% (active)
CC(=O)SC1C(=O)N(C)C(SC(C)=O)C(=O)N1C (stereo not drawn)	11% (inactive)
COc1ccc2c(c1)CN([C@@H](C)[C@H]1CC[C@H]3[C@@H]4CC[C@H]5C[C@@H](O)CC[C@]5(C)[C@H]4CC[C@]13C)CO2	99% (active)
